Measured values published in the supplement of paper PMC12024424.
Structures can show the parent of a compound that is named as a salt.

The compounds below were run on Staphylococcus aureus Sa2 (MRSA, cystic fibrosis isolate) (assay: growth reduction vs untreated control (viable cell count); higher = stronger antibacterial activity; extreme values may be limits of the assay). Conditions: 0.1 mM; 24 h.
Experimental: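 Single-dose screen of the MedChem Express Drug Repurposing Library (0.1 mM, 1% DMSO) against planktonic MRSA S. aureus Sa2 (CF isolate) in TSB in 96-well plates, 37 °C aerobic, 24 h. Assays were run in triplicate and repeated twice.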

| Compound | growth reduction [%] |
| --- | --- |
| O=C(CCCCCCNC(=O)c1cnc(N(c2ccccc2)c2ccccc2)nc1)NO [Ricolinostat] | 100 |
| CNC(=O)c1cc(Oc2ccc(NC(=O)Nc3ccc(Cl)c(C(F)(F)F)c3)cc2)ccn1 [Sorafenib] | 100 |
| CC1=C(C)C(=O)C(CCCCCCCCCC[P+](c2ccccc2)(c2ccccc2)c2ccccc2)=CC1=O [Visomitin] | 100 |
| CSc1ccc(C(=O)/C=C/c2cc(C)c(OC(C)(C)C(=O)O)c(C)c2)cc1 [Elafibranor] | 95 |
| COc1cc2ncnc(Nc3ccc(F)c(Cl)c3)c2cc1NC(=O)/C=C/CN1CCCCC1 [Dacomitinib] | 100 |
| Cc1ccc(-c2c(C(=O)CCl)n(CCCO)c3ncnc(N)c23)cc1 | 100 |
| CN[C@H]1CN(c2ccc3c(=O)c(C(=O)O)cn(-c4nccs4)c3n2)C[C@@H]1OC [Voreloxin (Hydrochloride)] | 100 |
| CC(C)=CCC/C(C)=C/CC/C(C)=C/CSc1ccccc1C(=O)O [Salirasib] | 100 |
| C1CCC(C(CC2CCCCN2)C2CCCCC2)CC1 (configuration not stated) [Perhexiline maleate] | 100 |
| Cc1cccc(Nc2ccccc2C(=O)O)c1C [Mefenamic acid] | 100 |
| C#C[C@]1(O)CC[C@H]2[C@@H]3CCc4cc(OC)ccc4[C@H]3CC[C@@]21C [Mestranol] | 93 |
| CSc1ccc2c(c1)N(CCC1CCCCN1C)c1ccccc1S2 (configuration not stated) [Thioridazine (hydrochloride)] | 100 |
| CCCCCc1ccc(C=CC(=O)Nc2ccccc2C(=O)O)cc1 [N-(p-amylcinnamoyl) Anthranilic Acid] | 100 |
| COc1cc(C)c2c(Oc3cccc(C(F)(F)F)c3)c(OC)cc(NC(C)CCCN)c2n1 (configuration not stated) [Tafenoquine (Succinate)] | 100 |
| COc1cc(NCc2ccc3nc(N)nc(N)c3c2C)cc(OC)c1OC [Trimetrexate] | 100 |
| Cc1c(CN(C)C(=O)/C=C/c2cnc3c(c2)CCC(=O)N3)oc2ccccc12 | 100 |
| C=C1C[C@H]2[C@@H]3CCC4=CC(=O)CC[C@@H]4[C@H]3CC[C@]2(C)[C@@]1(OC(C)=O)C(C)=O [Nestoron] | 98 |
| O=C(O)CNC(=O)c1c(=O)cc(CCc2ccccc2)n2[nH]cnc12 [Enarodustat] | 92 |
| CC(C)(C)NC(=O)N[C@H](C(=O)N1C[C@H]2[C@@H]([C@H]1C(=O)NC(CC1CCC1)C(=O)C(N)=O)C2(C)C)C(C)(C)C (some centres not stated) [Boceprevir] | 92 |
| C[C@H](Nc1cc(-c2cnn(C)c2)cc(Nc2cnccn2)n1)c1ccc(F)cc1 [Ilginatinib (maleate)] | 95 |
| CCCCCOc1ccccc1/C(=C\SC)n1ccnc1 [Neticonazole (hydrochloride)] | 100 |
| CC(C)(O)c1ccccc1CC[C@@H](SCC1(CC(=O)O)CC1)c1cccc(/C=C/c2ccc3ccc(Cl)cc3n2)c1 [Montelukast (sodium)] | 100 |
| C1=N/C2=N/c3ccc(OCCN4CCCC4)c(c3)COC/C=C/COCc3cccc(c3)C(=C1)N2 [Pacritinib] | 100 |
| COc1cccc2c1c(O)c(C(=O)N(C)c1ccc(C(F)(F)F)cc1)c(=O)n2C [Tasquinimod] | 98 |
| O=C(NCc1c(F)cc(F)cc1F)c1cn2c(c(O)c1=O)C(=O)N1[C@H]3CC[C@H](C3)O[C@@H]1C2 [Bictegravir] | 100 |
| NC1=NCC2c3ccccc3Cc3ccccc3N12 (configuration not stated) [Epinastine] | 100 |
| O=C(O)Cc1ccccc1Nc1c(Cl)cccc1Cl [Diclofenac] | 100 |
